PMC7862700, “An all-to-all approach to the identification of sequence-specific readers for epigenetic DNA modifications on cytosine”

Columns and labels:
Test in all cases: DAPPL (digital affinity profiling via proximity ligation, sequencing); 10 mM Tris-HCl pH 7.5, 50 mM NaCl, 1 mM DTT, 4% glycerol, room temperature, 30 min; GST-TFs on glutathione beads, 16-mer random dsDNA library, 0.1% formaldehyde crosslink after washing; high values mean tight binding
FLI1 = target: T1, FLI1 (Homo sapiens, UniProt Q01543 1-452); conditions: protein: recombinant; tags: N-terminal GST; dsDNA, one strand shown
T1 sequence: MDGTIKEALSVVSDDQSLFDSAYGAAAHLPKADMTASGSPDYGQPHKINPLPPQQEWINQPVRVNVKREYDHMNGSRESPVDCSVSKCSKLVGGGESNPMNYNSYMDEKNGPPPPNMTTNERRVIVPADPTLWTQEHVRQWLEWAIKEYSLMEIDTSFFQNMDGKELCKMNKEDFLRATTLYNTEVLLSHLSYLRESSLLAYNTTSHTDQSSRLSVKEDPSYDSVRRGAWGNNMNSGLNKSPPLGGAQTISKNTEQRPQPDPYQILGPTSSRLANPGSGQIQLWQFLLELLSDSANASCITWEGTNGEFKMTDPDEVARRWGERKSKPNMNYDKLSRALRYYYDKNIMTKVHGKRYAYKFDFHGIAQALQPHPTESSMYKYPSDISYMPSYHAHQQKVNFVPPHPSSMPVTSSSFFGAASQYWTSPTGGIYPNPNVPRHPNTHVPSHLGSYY
Outline: (§1)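 The binding signal reported is, for every hexamer, its read frequency for a factor over its read frequency for the tag-only sample. Reads came from pools of yeast-expressed, GST-fused human transcription factors on glutathione beads, barcoded with DNA and mixed with that sample, which were incubated with 200 nmole of a random double-stranded 16-mer DNA library in Tris/NaCl/DTT/glycerol buffer at room temperature for 30 min. After washing, the pools were crosslinked with 0.1% formaldehyde, proximity-ligated with BsaI/T4 ligase for 1 h at 37 °C, PCR-amplified and sequenced on an Illumina NextSeq500.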

ELK1 = target: T2, ELK1 (Homo sapiens, UniProt P19419 1-428); conditions: protein: recombinant; tags: N-terminal GST; dsDNA, one strand shown
T2 sequence: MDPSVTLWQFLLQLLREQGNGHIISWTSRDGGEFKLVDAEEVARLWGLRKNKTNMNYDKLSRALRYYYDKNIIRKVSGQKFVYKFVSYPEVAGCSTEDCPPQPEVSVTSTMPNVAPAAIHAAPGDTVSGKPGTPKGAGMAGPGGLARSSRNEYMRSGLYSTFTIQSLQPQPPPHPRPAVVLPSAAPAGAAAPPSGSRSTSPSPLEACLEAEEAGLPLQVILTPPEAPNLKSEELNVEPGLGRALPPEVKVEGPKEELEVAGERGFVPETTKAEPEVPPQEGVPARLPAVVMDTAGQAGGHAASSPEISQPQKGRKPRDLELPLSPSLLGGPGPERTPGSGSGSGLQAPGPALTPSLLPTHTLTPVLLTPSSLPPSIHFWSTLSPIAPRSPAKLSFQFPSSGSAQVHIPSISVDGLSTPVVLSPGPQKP
Outline: as §1

GABPA = target: T3, GABPA (Homo sapiens, UniProt Q06546 1-454); conditions: protein: recombinant; tags: N-terminal GST; dsDNA, one strand shown
T3 sequence: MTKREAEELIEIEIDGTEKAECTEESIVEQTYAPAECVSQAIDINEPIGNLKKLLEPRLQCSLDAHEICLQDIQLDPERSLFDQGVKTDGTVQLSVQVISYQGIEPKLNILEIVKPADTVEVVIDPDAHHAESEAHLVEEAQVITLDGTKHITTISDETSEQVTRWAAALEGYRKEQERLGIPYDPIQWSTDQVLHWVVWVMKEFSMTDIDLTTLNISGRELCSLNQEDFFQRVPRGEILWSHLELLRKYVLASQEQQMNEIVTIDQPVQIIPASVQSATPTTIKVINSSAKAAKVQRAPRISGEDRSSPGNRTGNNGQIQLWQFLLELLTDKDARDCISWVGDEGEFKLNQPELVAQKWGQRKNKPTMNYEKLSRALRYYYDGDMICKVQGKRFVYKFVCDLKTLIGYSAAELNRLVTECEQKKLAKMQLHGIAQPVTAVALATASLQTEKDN
Outline: as §1

ERG = target: T4, ERG (Homo sapiens, UniProt P11308 1-479); conditions: protein: recombinant; tags: N-terminal GST; dsDNA, one strand shown
T4 sequence: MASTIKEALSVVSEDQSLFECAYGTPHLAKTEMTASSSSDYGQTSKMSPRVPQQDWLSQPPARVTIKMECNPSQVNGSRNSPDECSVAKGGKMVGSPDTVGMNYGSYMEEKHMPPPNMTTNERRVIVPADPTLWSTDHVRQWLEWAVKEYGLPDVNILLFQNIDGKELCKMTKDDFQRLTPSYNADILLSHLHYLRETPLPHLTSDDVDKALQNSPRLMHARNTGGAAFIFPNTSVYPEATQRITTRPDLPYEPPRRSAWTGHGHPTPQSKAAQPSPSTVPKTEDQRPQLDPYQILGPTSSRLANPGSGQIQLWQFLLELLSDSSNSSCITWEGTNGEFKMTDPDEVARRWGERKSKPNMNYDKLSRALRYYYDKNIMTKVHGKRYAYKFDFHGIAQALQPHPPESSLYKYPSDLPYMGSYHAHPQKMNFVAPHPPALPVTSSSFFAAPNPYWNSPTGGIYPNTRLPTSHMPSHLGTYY
Outline: as §1

ELF1 = ELF1 (Homo sapiens, UniProt P32519 1-619); conditions: protein: recombinant; tags: N-terminal GST; dsDNA, one strand shown
Chain of ELF1 (P32519 whole entry): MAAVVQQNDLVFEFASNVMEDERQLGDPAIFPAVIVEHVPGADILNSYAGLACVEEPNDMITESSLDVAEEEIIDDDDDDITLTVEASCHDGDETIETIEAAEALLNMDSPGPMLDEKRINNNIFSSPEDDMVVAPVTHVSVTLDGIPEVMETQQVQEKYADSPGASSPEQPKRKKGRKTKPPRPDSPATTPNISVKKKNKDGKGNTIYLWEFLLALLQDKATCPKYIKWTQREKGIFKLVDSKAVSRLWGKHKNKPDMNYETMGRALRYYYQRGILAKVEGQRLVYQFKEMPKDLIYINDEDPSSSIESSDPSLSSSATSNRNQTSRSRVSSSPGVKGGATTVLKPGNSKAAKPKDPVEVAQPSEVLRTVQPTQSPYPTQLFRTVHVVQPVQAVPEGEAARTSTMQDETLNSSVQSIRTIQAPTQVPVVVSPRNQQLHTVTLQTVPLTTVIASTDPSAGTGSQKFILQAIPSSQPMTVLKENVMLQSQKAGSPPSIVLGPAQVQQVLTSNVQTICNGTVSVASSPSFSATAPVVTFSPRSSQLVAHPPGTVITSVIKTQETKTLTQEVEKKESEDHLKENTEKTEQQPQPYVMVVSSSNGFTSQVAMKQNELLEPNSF
Outline: as §1

EHF = target: T5, EHF (Homo sapiens, UniProt Q9NZC4 1-300); conditions: protein: recombinant; tags: N-terminal GST; dsDNA, one strand shown
T5 sequence: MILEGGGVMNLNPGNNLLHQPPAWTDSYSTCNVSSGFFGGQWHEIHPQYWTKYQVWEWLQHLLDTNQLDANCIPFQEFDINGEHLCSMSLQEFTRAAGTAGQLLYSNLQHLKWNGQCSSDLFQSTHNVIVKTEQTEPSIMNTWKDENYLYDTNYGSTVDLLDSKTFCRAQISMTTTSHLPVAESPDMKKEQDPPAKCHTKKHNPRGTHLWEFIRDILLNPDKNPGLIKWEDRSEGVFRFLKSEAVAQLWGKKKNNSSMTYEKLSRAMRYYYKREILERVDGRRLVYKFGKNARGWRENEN
Outline: as §1

SPI1 = SPI1 (Homo sapiens, UniProt P17947 1-270); conditions: protein: recombinant; tags: N-terminal GST; dsDNA, one strand shown
Outline: as §1

SPIB = SPIB (Homo sapiens, UniProt Q01892 1-262); conditions: protein: recombinant; tags: N-terminal GST; dsDNA, one strand shown
Chain of SPIB (Q01892 whole entry): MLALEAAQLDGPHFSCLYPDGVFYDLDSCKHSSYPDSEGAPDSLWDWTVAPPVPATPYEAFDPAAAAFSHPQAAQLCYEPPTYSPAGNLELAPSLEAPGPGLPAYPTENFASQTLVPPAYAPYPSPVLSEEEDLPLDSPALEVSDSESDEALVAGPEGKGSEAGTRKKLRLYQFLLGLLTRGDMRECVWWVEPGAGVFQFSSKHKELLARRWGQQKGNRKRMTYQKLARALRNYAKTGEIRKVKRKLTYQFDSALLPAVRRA
Outline: as §1

ELK3 = target: T6, ELK3 (Homo sapiens, UniProt P41970 1-407); conditions: protein: recombinant; tags: N-terminal GST; dsDNA, one strand shown
T6 sequence: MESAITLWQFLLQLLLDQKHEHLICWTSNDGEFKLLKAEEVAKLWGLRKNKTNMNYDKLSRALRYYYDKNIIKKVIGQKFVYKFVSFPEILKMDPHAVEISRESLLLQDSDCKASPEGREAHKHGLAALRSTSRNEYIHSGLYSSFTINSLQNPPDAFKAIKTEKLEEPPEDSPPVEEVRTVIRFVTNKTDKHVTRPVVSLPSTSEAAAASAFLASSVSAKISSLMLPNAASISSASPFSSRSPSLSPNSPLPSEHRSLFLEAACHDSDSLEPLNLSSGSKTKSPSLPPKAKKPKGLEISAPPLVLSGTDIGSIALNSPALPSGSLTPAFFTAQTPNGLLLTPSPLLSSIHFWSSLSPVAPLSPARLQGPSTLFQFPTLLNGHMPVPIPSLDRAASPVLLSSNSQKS
Outline: as §1

FEV = target: T7, FEV (Homo sapiens, UniProt Q99581 1-238); conditions: protein: recombinant; tags: N-terminal GST; dsDNA, one strand shown
T7 sequence: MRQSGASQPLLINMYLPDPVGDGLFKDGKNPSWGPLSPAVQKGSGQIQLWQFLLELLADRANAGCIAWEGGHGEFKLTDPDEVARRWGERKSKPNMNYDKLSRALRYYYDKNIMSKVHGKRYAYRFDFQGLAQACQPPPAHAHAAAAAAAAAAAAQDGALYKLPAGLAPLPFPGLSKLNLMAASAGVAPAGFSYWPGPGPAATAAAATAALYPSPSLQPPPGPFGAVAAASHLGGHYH
Outline: as §1

ETV5 = ETV5 (Homo sapiens, UniProt P41161 1-510); conditions: protein: recombinant; tags: N-terminal GST; dsDNA, one strand shown
Chain of ETV5 (P41161 whole entry): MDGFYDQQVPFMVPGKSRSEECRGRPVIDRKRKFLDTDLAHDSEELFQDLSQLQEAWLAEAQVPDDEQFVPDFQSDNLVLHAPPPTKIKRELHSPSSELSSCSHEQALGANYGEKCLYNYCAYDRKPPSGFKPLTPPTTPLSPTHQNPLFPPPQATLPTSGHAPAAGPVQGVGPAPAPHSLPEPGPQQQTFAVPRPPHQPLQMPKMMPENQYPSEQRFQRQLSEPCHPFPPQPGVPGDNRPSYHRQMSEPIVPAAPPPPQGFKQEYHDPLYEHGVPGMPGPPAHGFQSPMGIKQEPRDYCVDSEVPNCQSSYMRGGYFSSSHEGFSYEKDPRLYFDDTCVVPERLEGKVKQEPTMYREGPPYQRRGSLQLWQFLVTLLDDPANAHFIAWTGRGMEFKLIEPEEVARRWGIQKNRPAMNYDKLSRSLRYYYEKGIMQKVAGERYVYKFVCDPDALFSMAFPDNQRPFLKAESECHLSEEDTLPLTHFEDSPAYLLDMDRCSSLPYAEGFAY
Outline: as §1

HSF1 = HSF1 (Homo sapiens, UniProt Q00613 1-529); conditions: protein: recombinant; tags: N-terminal GST; chain copies: 3; dsDNA, one strand shown
Chain of HSF1 (Q00613 whole entry): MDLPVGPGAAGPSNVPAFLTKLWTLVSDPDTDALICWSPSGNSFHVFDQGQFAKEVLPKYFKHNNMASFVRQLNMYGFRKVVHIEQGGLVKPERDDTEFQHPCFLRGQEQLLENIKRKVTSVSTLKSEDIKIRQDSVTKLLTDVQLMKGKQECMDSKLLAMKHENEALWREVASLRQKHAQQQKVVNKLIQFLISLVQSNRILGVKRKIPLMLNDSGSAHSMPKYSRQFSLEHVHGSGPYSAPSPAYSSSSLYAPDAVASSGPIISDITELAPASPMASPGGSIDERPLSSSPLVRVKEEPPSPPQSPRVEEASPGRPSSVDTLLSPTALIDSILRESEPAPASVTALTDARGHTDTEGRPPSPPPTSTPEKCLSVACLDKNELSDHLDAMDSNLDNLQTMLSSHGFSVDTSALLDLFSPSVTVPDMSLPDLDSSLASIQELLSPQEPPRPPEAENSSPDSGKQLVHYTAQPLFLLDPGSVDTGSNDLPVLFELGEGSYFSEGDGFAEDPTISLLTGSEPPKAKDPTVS
Outline: as §1

SPIC = target: T8, SPIC (Homo sapiens, UniProt Q8N5J4 1-248); conditions: protein: recombinant; tags: N-terminal GST; dsDNA, one strand shown
T8 sequence: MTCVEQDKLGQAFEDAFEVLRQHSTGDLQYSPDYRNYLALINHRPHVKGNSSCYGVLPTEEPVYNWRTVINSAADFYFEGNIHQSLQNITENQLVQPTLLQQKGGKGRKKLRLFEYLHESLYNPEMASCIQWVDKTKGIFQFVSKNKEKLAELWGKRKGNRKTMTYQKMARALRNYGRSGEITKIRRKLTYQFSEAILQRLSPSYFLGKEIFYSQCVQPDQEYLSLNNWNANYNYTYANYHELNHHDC
Outline: as §1

ELF4 = ELF4 (Homo sapiens, UniProt Q99607 1-663); conditions: protein: recombinant; tags: N-terminal GST; dsDNA, one strand shown
Chain of ELF4 (Q99607 whole entry): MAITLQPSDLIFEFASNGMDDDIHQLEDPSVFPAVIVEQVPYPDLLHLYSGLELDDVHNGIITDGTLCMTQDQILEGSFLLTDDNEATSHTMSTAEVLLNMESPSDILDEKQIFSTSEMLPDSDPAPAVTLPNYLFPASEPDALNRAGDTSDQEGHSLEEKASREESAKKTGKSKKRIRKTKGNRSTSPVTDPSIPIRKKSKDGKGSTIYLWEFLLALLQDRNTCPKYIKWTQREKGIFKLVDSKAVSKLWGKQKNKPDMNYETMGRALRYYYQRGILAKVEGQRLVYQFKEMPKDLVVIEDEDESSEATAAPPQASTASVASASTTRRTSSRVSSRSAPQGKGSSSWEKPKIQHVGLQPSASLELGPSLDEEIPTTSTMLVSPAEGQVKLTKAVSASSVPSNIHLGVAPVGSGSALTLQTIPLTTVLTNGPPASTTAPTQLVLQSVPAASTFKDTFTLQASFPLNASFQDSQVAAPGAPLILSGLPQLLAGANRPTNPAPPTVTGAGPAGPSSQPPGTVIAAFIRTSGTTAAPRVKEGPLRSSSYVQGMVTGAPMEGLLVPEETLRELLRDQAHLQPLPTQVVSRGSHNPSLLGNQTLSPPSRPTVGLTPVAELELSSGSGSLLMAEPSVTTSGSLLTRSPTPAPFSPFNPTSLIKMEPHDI
Outline: as §1

ELK4 = target: T9, ELK4 (Homo sapiens, UniProt P28324-2 1-405); conditions: protein: recombinant; tags: N-terminal GST; dsDNA, one strand shown
T9 sequence: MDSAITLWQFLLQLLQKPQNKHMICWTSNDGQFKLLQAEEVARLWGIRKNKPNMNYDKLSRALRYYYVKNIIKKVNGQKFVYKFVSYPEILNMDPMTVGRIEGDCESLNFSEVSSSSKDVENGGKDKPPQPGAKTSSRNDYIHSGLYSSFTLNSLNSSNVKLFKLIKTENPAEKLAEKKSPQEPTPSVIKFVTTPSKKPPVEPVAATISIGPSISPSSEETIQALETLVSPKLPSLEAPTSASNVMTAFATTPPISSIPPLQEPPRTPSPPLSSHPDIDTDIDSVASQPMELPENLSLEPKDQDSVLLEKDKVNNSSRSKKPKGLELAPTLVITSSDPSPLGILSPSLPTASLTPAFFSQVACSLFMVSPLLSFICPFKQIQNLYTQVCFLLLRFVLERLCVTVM
Outline: as §1

ETV2 = target: T10, ETV2 (Homo sapiens, UniProt O00321 1-342); conditions: protein: recombinant; tags: N-terminal GST; dsDNA, one strand shown
T10 sequence: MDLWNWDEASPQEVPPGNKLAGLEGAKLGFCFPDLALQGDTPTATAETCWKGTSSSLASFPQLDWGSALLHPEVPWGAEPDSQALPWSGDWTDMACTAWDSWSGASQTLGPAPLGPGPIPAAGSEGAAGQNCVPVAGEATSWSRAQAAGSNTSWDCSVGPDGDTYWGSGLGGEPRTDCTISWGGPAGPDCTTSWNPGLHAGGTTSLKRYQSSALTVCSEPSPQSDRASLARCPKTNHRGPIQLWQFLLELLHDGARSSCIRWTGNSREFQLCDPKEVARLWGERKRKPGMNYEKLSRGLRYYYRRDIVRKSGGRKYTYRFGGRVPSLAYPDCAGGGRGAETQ
Outline: as §1

ELF3 = target: T11, ELF3 (Homo sapiens, UniProt P78545 1-371); conditions: protein: recombinant; tags: N-terminal GST; dsDNA, one strand shown
T11 sequence: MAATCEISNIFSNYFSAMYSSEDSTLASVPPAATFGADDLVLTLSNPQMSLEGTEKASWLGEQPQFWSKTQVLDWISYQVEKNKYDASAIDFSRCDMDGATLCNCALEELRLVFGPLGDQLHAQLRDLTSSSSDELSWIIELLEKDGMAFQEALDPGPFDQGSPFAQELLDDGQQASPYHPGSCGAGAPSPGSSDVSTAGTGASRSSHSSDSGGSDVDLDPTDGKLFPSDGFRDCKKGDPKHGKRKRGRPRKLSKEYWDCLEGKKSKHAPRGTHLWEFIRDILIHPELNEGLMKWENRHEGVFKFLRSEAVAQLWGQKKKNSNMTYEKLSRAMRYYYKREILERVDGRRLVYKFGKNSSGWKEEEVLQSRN
Outline: as §1

CRX = CRX (Homo sapiens, UniProt O43186 1-299); conditions: protein: recombinant; tags: N-terminal GST; dsDNA, one strand shown
Chain of CRX (O43186 whole entry): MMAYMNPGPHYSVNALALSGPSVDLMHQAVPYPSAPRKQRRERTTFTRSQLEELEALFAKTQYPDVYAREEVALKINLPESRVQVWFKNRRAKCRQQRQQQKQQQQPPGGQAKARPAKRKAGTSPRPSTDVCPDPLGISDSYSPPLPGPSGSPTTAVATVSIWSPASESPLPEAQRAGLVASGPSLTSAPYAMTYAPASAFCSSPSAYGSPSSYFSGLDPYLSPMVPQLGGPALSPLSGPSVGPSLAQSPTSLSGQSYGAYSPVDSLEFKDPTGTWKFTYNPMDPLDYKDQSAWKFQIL
Outline: as §1

ETV1 = ETV1 (Homo sapiens, UniProt P50549 1-477); conditions: protein: recombinant; tags: N-terminal GST; dsDNA, one strand shown
Chain of ETV1 (P50549 whole entry): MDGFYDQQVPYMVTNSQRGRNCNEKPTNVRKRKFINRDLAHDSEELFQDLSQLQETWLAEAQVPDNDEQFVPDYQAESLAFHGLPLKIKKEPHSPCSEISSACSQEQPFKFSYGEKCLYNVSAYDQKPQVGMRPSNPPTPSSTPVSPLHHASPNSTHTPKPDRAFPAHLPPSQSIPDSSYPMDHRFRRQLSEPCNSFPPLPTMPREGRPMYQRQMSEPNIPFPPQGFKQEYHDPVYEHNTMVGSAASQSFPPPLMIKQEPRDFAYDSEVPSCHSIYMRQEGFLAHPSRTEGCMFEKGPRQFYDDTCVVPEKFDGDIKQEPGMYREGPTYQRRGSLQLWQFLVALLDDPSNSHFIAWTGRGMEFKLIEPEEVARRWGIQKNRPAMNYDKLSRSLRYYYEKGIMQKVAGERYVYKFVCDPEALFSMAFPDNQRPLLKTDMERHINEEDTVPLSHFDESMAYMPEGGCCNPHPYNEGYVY
Outline: as §1

Sequence: ATCTGT
- binding signal (FLI1): 1.25 fold enrichment (6-mer frequency, TF over GST control)
- binding signal (ELK1): 1.24 fold enrichment (6-mer frequency, TF over GST control)
- binding signal (GABPA): 1.18 fold enrichment (6-mer frequency, TF over GST control)
- binding signal (ERG): 1.19 fold enrichment (6-mer frequency, TF over GST control)
- binding signal (ELF1): 1.18 fold enrichment (6-mer frequency, TF over GST control)
- binding signal (EHF): 1.11 fold enrichment (6-mer frequency, TF over GST control)
- binding signal (SPI1): 1.13 fold enrichment (6-mer frequency, TF over GST control)
- binding signal (SPIB): 1.14 fold enrichment (6-mer frequency, TF over GST control)
- binding signal (ELK3): 1.07 fold enrichment (6-mer frequency, TF over GST control)
- binding signal (FEV): 1.22 fold enrichment (6-mer frequency, TF over GST control)
- binding signal (ETV5): 1.07 fold enrichment (6-mer frequency, TF over GST control)
- binding signal (HSF1): 1.26 fold enrichment (6-mer frequency, TF over GST control)
- binding signal (SPIC): 1.19 fold enrichment (6-mer frequency, TF over GST control)
- binding signal (ELF4): 1.21 fold enrichment (6-mer frequency, TF over GST control)
- binding signal (ELK4): 1.1 fold enrichment (6-mer frequency, TF over GST control)
- binding signal (ETV2): 1.19 fold enrichment (6-mer frequency, TF over GST control)
- binding signal (ELF3): 1.17 fold enrichment (6-mer frequency, TF over GST control)
- binding signal (CRX): 1.45 fold enrichment (6-mer frequency, TF over GST control)
- binding signal (ETV1): 1.26 fold enrichment (6-mer frequency, TF over GST control)
